Laboratory results: PubChem BioAssay AID743446 (Broad Institute, 2014)
Measured potencies and affinities stand elsewhere. A number with no mark means an inactive call. The rule behind the calls is not given here.

test: HEK293 cell cytotoxicity, dose response, cytotoxicity control, plate reader, cherry-picked samples (AID 743446); details: stronger effect = lower value; at 26 µM unless noted

Going from `CN1CCN(c2ccc(NC(=O)c3sc4ccccc4c3Cl)cc2)CC1` to `Cc1cc(Cl)ccc1OCCCC(=O)Nc1cc(S(=O)(=O)N2CCOCC2)ccc1N1CCOCC1`, the max activity falls from 17.1% [at 0.1 µM] to -21.8% [at 0.1 µM].

First: O=C(c1ccccc1)N1CCSc2sccc2C1=O
Second: O=C(CN1C(=O)c2ccccc2S1(=O)=O)c1ccccc1F
The max activity of the first is lower: 36.7% for the first, 74.6% for the second.

First: Oc1ccc(-c2csc(-c3cccnc3)n2)c(O)c1
Second: Brc1ccc(-c2nc(-c3ccccn3)no2)o1
The max activity of the first is lower: -34.3% for the first, -10% for the second.

Compared with `O=C(CN1C(=O)c2ccccc2S1(=O)=O)c1ccc(F)cc1`, `CC1(c2ccccc2Cl)NC(=O)N(CC(=O)N2CCc3ccccc32)C1=O` (stereo not drawn) is lower in max activity: 63.1% for the first, 40.9% for the second.

Compared with `CC(C)c1ccc2c(c1)C(N1CCNCC1)Cc1ccc(F)cc1S2` (stereo not drawn), `CCCCn1nnnc1C(c1cc2ccccc2o1)N1CCN(c2ccncc2)CC1` (stereo not drawn) is higher in max activity: -119% for the first, 11.8% for the second.

First: O=C(c1cc(-c2ccccc2Cl)on1)N1CCCC1
Second: CCOc1ccc(C(=O)Nc2cccc(C(=O)O)c2C)cc1Cl
The max activity of the first is higher: 27.2% for the first, 26.7% for the second.

First: C[C@H](CO)N1C[C@H](C)[C@H](CN(C)C(=O)Nc2ccccc2)OCCCC[C@H](C)Oc2ccc(NC(=O)Nc3ccccc3)cc2C1=O
Second: C[C@@H]1CN([C@@H](C)CO)C(=O)c2cc(NS(=O)(=O)c3ccc(F)cc3)ccc2O[C@H]1CN(C)Cc1ccc(-c2ccccc2)cc1
The max activity of the first is higher: 21.5% for the first, -27.1% for the second.

First: Cc1ccc(C)c(S(=O)(=O)N(C(=O)c2ccncc2)c2ccc(OC(=O)c3ccncc3)cc2)c1
Second: O=c1[nH]c(CSc2ccccn2)nc2c1oc1ccccc12
The max activity of the first is higher: 13.7% for the first, -17.8% for the second.

Compared with `O=C(C[C@H]1C=C[C@@H](NC(=O)C2CCC2)[C@H](CO)O1)NCCCN1CCOCC1`, `Cc1ccc2nc(-c3ccc(NC(=O)COC(=O)c4ccco4)cc3)sc2c1` is higher in max activity: -15.9% [at 1.6 µM] for the first, -11.7% [at 1.6 µM] for the second.

Going from `CCNC(=S)NNC(=O)c1cc(-c2ccc(OCC)cc2)nc2ccccc12` to `Cc1ccc(NC(=O)c2cnn(-c3ccccc3)c2C)cc1C`, the max activity falls from 15.8% [at 0.05 µM] to 11.5% [at 0.05 µM].

Compared with `CCCC(=O)N1CCCC(c2cc(C(=O)Nc3ccccc3)no2)C1` (stereo not drawn), `O=C(c1cc(-c2ccc(Cl)cc2Cl)on1)N1CCOCC1` is higher in max activity: -23.2% [at 0.05 µM] for the first, 14.9% [at 0.05 µM] for the second.

Going from `O=C(O)c1ccc(N/N=C/c2ccc3ncccc3c2)cc1` to `O=C(Nc1cccnc1)c1cc(-c2ccc3c(c2)OCO3)on1`, the max activity rises from 14.9% [at 12 µM] to 26.9% [at 12 µM].

Compared with `N#Cc1cccc(-c2ccc([C@@H]3[C@H](CO)N4CCCCN(C(=O)Nc5cccc(F)c5)C[C@@H]34)cc2)c1`, `Cc1ccc(NC(=O)c2sc3ccccc3c2Cl)nc1` is higher in max activity: 4.74% [at 12 µM] for the first, 24.8% [at 12 µM] for the second.

`Cc1ccc(-c2noc(-c3cccs3)n2)cc1` gave a max activity of 22.5% [at 12 µM].

In the case of `CCc1ccc2ncc(S(=O)(=O)c3ccc(C)c(C)c3)c(N3CCCC3)c2c1`, the max activity is reported as 19.3% [at 0.38 µM].

With `C[C@H](CO)N1C[C@H](C)[C@H](CN(C)C(=O)Nc2ccccc2)OCCCC[C@H](C)Oc2ccc(NC(=O)Nc3ccc4c(c3)OCO4)cc2C1=O` the max activity was 50.9% [at 0.195 µM].

First: COc1cccc(NC(=O)Nc2cccc(C(=O)O)c2)c1
Second: COc1ccc(-n2cc(C(=O)c3ccccc3O)cn2)cc1
The max activity of the first is lower: -21.7% [at 3 µM] for the first, 69.9% [at 3 µM] for the second.

First: c1ccc(-n2ncc3c(N4CCCCC4)ncnc32)cc1
Second: O=C(Nc1cccc(-c2ccc(N3CCCCC3)nn2)c1)C(F)(F)F
The max activity of the first is higher: -13.3% [at 3 µM] for the first, -33.5% [at 3 µM] for the second.

For `O=C1OCCC1Sc1nnc(-c2ccc(Cl)cc2Cl)o1` (stereo not drawn), the max activity was 7.96% [at 0.8 µM].

Going from `O=C(O)c1cccc(COc2ccc(CO)cc2Cl)c1` to `Cc1cnc(NC(=O)c2ccc(OCC3CCCO3)cc2)s1` (stereo not drawn), the max activity falls from 13.3% [at 6 µM] to 9% [at 6 µM].

`Cc1ccc(C(=O)n2nc(-n3cccc3)c3c(C)cc(C)nc32)cc1` gave a max activity of -22.4% [at 6 µM].

With `C[C@H](CO)N1C[C@H](C)[C@H](CN(C)C(=O)Nc2ccc(F)cc2)OCCCC[C@H](C)Oc2ccc(NC(=O)Nc3ccc(F)cc3)cc2C1=O` the max activity was 17% [at 1.5 µM].
